Shown are actives, neighbours in structure and some others; about 18% of the full set was active somewhere.
TDP1 cell CPT: DT40-hTDP1 cell growth loss with CPT. Potency, µM (doses to about 46.2 µM), for inactives: top-dose activity change, negative = growth inhibition, hits mostly inhibitors. hit rate 12% among 420,000. chicken DT40 Tdp1-/-;hTDP1 cells + 20 nM CPT, ATP luminescence, 48 h. AID 686979; also: potency is read from the fitted curve at half-maximal effect; nearly all actives have a fitted effect of over 55% in size
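Chicken DT40 Tdp1-/- cells complemented with human TDP1, 400 cells/well, exposed to compounds plus 20 nM camptothecin for at least 48 h at 37 C; viability read as ATP content by CellTiter-Glo luminescence.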
TDP1 cell noCPT: qHTS for Inhibitors of human tyrosyl-DNA phosphodiesterase 1 (TDP1): qHTS in cells in absence of CPT; hit rate 15% among 420,000; AID 686978, 2013; Potency, µM (doses to about 46.2 µM), inactives show top-dose activity change, negative = growth inhibition, hits mostly inhibitors; DT40 Tdp1-/- hTDP1 cells, no CPT, ATP luminescence, 48 h; also: potency is read from the fitted curve at half-maximal effect; nearly all actives have a fitted effect of over 55% in size
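Chicken DT40 Tdp1-/- cells stably complemented with human TDP1 were seeded at 400 cells/well with DMSO in place of 20 nM camptothecin. After compound pinning, cells grew at least 48 hr at 37 °C; viability read by CellTiter-Glo luminescence.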
Six1-Eya2 inh: Six1/Eya2 interaction inhibition; Q15475+O00167; AlphaScreen GST-Six1/His-Eya2 binding, biochemical; stronger effect = lower value; activity change, % (no concentration beside the values); hit rate 0.56% among 360,000; AID 651725; in the data active = activity change below about -65%; inconclusive = mostly about -30% to -63%
Target sequence (O00167 whole entry, looked up): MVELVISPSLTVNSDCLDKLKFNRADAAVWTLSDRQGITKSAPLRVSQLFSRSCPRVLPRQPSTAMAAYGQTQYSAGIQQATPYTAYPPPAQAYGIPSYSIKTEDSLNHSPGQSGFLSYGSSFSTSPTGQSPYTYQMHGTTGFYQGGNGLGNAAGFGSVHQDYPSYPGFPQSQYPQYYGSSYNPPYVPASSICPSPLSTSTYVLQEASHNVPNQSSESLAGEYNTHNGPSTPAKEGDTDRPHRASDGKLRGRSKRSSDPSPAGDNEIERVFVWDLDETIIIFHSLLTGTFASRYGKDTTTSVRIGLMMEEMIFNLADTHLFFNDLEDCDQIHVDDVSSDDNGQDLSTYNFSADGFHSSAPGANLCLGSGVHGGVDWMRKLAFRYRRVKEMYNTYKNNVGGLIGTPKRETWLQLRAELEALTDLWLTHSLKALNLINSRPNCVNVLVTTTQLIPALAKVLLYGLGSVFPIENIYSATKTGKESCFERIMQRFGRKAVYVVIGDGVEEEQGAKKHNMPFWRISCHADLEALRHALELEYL
Target sequence (Q15475 whole entry, looked up): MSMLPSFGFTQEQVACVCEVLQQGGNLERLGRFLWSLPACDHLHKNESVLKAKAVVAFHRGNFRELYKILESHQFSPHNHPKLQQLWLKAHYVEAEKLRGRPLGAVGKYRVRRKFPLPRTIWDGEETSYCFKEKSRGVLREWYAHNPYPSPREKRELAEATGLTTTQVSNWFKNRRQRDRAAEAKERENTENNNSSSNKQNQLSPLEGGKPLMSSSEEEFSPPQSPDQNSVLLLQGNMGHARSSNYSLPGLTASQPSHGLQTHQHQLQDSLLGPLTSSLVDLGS
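Compounds are tested against tagged Six1 and Eya2 proteins bridged by glutathione donor and nickel acceptor beads; after a one-hour incubation at 37 °C without light, AlphaScreen emission is recorded.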
IL1B secr inh: inhibitors of inflammasome signaling (IL-1 beta secretion). THP-1 LPS/ATP IL-1B secretion, AlphaLISA, 16 h; stronger effect = lower value. activity change, % at 57.5 µM. hit rate 4.7% among 360,000. AID 743279; in the data active = activity change below about -50%; inconclusive = mostly about -30% to -49%
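THP-1 cells pretreated 1 hr with compounds (up to 57.5 uM final), then stimulated with LPS (250 ng/mL final) plus ATP (1.25 mM final); secreted IL-1B measured by AlphaLISA after 16 hr, decreased signal indicating inhibition.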
CtBP-E1A inh: CtBP/E1A binding inhibition; activity change, % (concentration not given with the values); AlphaScreen GST-E1A/His-CtBP binding, 1536-well; stronger effect = lower value; hit rate 0.49% among 340,000; in the data active = activity change below about -65%; inconclusive = mostly about -30% to -63%
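Homogeneous bead-based format: GST-tagged E1A captured on glutathione donor beads, His-tagged CtBP on nickel acceptor beads; compounds precede bead addition by 2 h at 37 °C.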
TDP1 inh: blocks human tyrosyl-DNA phosphodiesterase 1; Q9NUW8; recombinant TDP1, AlphaScreen DNA substrate cleavage; Potency, µM (series often up to 130 µM), for the others: at the highest dose activity change, negative = inhibition, most hits filed as inhibitors; hit rate 0.28% among 350,000; also: potency is read from the fitted curve at half-maximal effect; nearly all actives have a fitted effect of over 40% in size
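Steps: enzyme plus compound, 15 min RT; add biotin/phosphotyrosine-FITC oligonucleotide (15 nM final), react 5 min; add donor/acceptor beads (10 ug/ml final), 10 min; read AlphaScreen. Tdp1 at 1 nM final.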
An asterisk follows results filed as active; u = inconclusive; x = not tested or not shown; [ ] = remark or other dose. Unless noted, calls follow the shape of the dose curve; as a rule, active = well fitted curve in the direction sought with a large enough effect; inconclusive = small, poorly fitted or top-dose-only effect, or another doubt; inactive = no such curve, though single readings can be large; an effect the other way counts as inactive or inconclusive. % is scaled to controls: 0 for no effect and ±100 for the full control effect.

SMILES | TDP1 cell CPT | TDP1 cell noCPT | Six1-Eya2 inh | IL1B secr inh | CtBP-E1A inh | TDP1 inh
Cc1ccc(NC(=O)/C(=C/c2cccs2)NC(=O)c2ccco2)c(C)c1 | 2.1% | -0.4% | -0.9 | 11.2 | -4.7 | 0.0%
COc1cc2[nH]c(=O)n(CCCCCC(=O)N3CCN(c4ccc(Cl)cc4)CC3)c(=O)c2cc1OC | u | 7.31µM* | x | x | x | 0.0%
CC(=O)Nc1ccc(Nc2c3c4c(cccc4n(C)c2=O)C(=O)c2ccccc2-3)cc1 | u | u | -10.5 | -14.3 | -20.6 | 5.1%
O=C(O)CCc1ncc(C(F)(F)F)cc1Cl | -8.5% | -3.7% | 4.4 | -0.7 | 8.6 | -0.9%
O=C(CN1C(=O)c2ccccc2Sc2ncccc21)Nc1cccc(C(F)(F)F)c1 | 18.4µM* | u | x | x | x | 2.6%
CCOC(=O)c1nn(-c2ccc(C)c(C)c2)c(=O)c2c(N)scc12 | 20.6µM* | u | -13.2 | 1.7 | -18.0 | 3.1%
COc1ccc(C(=O)NCc2cn3cccc(C)c3n2)cc1OC | -5.1% | -3.4% | -2.0 | 26.5 | -4.4 | 4.9%
CC(NC(=O)C12CC3CC(CC(C3)C1)C2)C(=O)N/N=C/C1=C(N2CCOCC2)C(=C\c2cccc([N+](=O)[O-])c2)/CC1 (stereo not drawn) | u | 11.6µM* | 2.4 | -26.8 | 0.7 | 8.0%
NC(N)=N/N=C/c1cccc(Cl)c1Cl | u | u | 5.0 | -101.5* | 0.0 | 3.6%
CCN(CC)CCOC(=O)c1ccc(N/C=C(/C#N)c2nc(-c3cccc(OC)c3)cs2)cc1 | 5.3% | -24.7% | -2.3 | x | -8.4 | x
Cc1cc(=O)[nH]c(SCC(=O)N2CCN(C(c3ccccc3)c3ccccc3)CC2)n1 | 18.4µM* | u | 11.5 | -10.6 | 2.3 | 7.7%
COc1cnc(N(C)C)nc1Sc1ccc(Cl)cc1 | -29.9% | -11.0% | 19.2 | 20.5 | 24.5 | 5.9%
Cc1cc(C)n(C(C)CC(=O)N2CCc3ccccc32)n1 (stereo not drawn) | -2.7% | u | 4.6 | 39.5 | x | 1.0%
O=C1/C(=C/c2ccc(F)cc2)SC(=S)N1Nc1ncc(C(F)(F)F)cc1Cl | u | -7.4% | -13.8 | -11.3 | u | 3.5%
COc1ccc(NC(=O)C2CCN(C(=O)c3ccc(OC)cc3)CC2)cc1 | 14.6µM* | u | -1.5 | 13.3 | 4.1 | 9.8%
CCCN1C2CCCC1CC(NC(=O)Nc1ccc(C(C)C)cc1)C2 (stereo not drawn) | 23.1µM* | u | -2.9 | 10.5 | -4.1 | 1.1%
CN1CCN(c2ccc(C(=O)c3cn(-c4ccc(F)c(Cl)c4)nn3)cc2)CC1 | u | 16.4µM* | -2.4 | 10.4 | -5.7 | 1.8%
CC(=O)Nc1ccc(Br)c2ccccc12 | -16.6% | u | 7.8 | 7.1 | -7.2 | 2.6%
Cc1ccc(C)n1N1C(=O)/C(=C\c2ccc(Cl)cc2)SC1=S | u | u | -19.7 | -90.5* | -24.9 | 10.3%
CCCOC(=O)c1c(-c2ccccc2)nc(CC)c(C(=O)SCC)c1CCC | u | 16.4µM* | 1.5 | 33.3 | 5.9 | 0.8%[56.1 µM]
Cc1noc(NC(=O)c2ccccc2C(F)(F)F)c1C#N | -0.6% | 8.2% | 9.9 | -3.3 | 7.2 | 0.0%
COc1ccc(C(C)C)cc1-c1cncc(NC(C)=O)n1 | -26.1% | u | 2.4 | -95.7* | 0.4 | x
O=S(=O)(c1ccccc1)c1nc(-c2cccs2)oc1N1CCCCC1 | 29.1µM* | u | x | x | x | 4.2%
CC(=O)c1ccc(NC(=O)/C(Cl)=C/c2ccccc2)cc1 | 4.9% | 0.2% | 5.1 | -62.5* | 14.9 | 3.7%
Cc1ccc(C)n1-c1cccc(S(=O)(=O)N2CCOCC2)c1 | -0.8% | u | -3.8 | u | -1.9 | 5.3%
SMILES | TDP1 cell CPT | TDP1 cell noCPT | Six1-Eya2 inh | IL1B secr inh | CtBP-E1A inh | TDP1 inh
C=CCOC(=O)C1=C[C@H](c2cn(C(C)=O)c3ccccc23)C[C@H](OCc2ccc(CO)cc2)O1 | u | 20.6µM* | -1.3 | 18.4 | -5.9 | 1.3%
CCCC(=O)Nc1c(-c2ccccc2)c(=O)c(C)nn1-c1ccccc1 | 15.3% | -2.9% | 7.2 | 2.8 | 1.3 | -2.7%
Cn1nnnc1SCCNCc1ccccc1OCc1ccccc1F | 18.4µM* | u | x | x | x | 5.8%
Cn1c(N)c(C(=O)COC(=O)CC(NC(N)=O)c2ccc(Cl)cc2)c(=O)n(C)c1=O (stereo not drawn) | -11.9% | -21.8% | -7.6 | 18.2 | -0.6 | 11.0%
COc1ccc(C(=O)COC(=O)C2COc3ccccc3O2)c(OC)c1 (stereo not drawn) | u | 2.0% | 1.0 | 11.5 | 4.3 | x
Cc1ccc(OCCNC(=O)c2cccc(S(=O)(=O)NCc3ccccc3)c2)cc1 | 4.11µM* | 4.61µM* | -0.9 | 13.0 | 3.1 | -3.9%
CC(C)(C(=O)N1CCC1(C)C(=O)NC1Cc2ccccc2C1)c1ccccc1 (stereo not drawn) | 16.4µM* | 20.6µM* | 2.6 | 36.8 | 1.3 | x
Cc1ccc(NC(=O)c2ccc(Cl)cc2Cl)c(C(=O)c2ccccc2)c1 | u | u | x | x | x | 2.9%[2.28 µM]
CCC(C(=O)Nc1ccccc1-c1ccccc1)c1ccccc1 (stereo not drawn) | -25.8% | -30.0% | 23.0 | -22.2 | 20.8 | -5.7%
COc1cc(CNCCN2CCOCC2)ccc1OCc1cccc(Cl)c1 | u | 16.4µM* | 6.5 | u | -1.1 | 3.4%
N#CC1=C(N)OC2=C(C(=O)CCC2)C1c1cc2c(cc1Cl)OCO2 (stereo not drawn) | 10.8% | -13.3% | 0.7 | -9.0 | -14.0 | x
O=c1c2sccc2nc(SCc2cc(=O)n3cc(Br)ccc3n2)n1Cc1ccccn1 | 20.6µM* | 20.6µM* | -7.2 | -53.3* | -3.0 | -3.4%
c1ccc2c(c1)nc(NCc1ccc3c(c1)OCO3)n2CCN1CCOCC1 | -14.1% | -6.9% | 8.2 | 0.0 | 2.7 | 2.5%
c1ccc(NN(Cc2ccccn2)c2ccccc2)cc1 | -1.6% | u | -4.1 | 3.4 | -11.8 | x
Cc1cc(N2CCOCC2)nc2ccc(NC(=S)N3CCCCC3C)cc12 (stereo not drawn) | u | u | -26.3 | -66.8* | -24.9 | 5.8%
